Source: PubChem
ABHD5 PLIN5 PPI: inhibitors of human ABHD5-perilipin-5 interaction; inhibition, % at 4 µM; AID 602281; Split G. princeps luciferase complementation, luminescence, 4 h; 360,000 compounds, 0.78% hits;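 active = inhibition above the mean inhibition across every tested compound plus 3 SD, cut at about 22% in these data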
TLR9-MyD88 inh: TLR9-MyD88 interaction inhibition | 340,000 compounds, 0.21% hits | Q9NR96+Q99836 | CHO BLA complementation TLR9-MyD88, CCF4 FRET ratio | inhibition, % at 4.98 µM;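 active = inhibition above the mean over all tested compounds plus 3 SD, cut at about 21% in these data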
NOD2-RIPK2 inh: inhibitors of human NOD2-RIPK2 interaction. O43353. 360,000 compounds, 0.38% hits. inhibition, % at 4.98 µM. AID 624267. CHO BLA complementation NOD2-RIPK2, CCF4 ratio; in the data active = inhibition above about 21%
TLR4-MyD88 BLA: inhibitors of human TLR4-MyD88 binding | HeLa CL3-4 TLR4/MyD88 BLA complementation, FRET ratio | inhibition, % at 8.4 µM | O00206+Q99836 | AID 861 | 200,000 compounds, 0.18% hits; in the data active = inhibition above about 25%
Target sequence (O00206 whole entry, looked up): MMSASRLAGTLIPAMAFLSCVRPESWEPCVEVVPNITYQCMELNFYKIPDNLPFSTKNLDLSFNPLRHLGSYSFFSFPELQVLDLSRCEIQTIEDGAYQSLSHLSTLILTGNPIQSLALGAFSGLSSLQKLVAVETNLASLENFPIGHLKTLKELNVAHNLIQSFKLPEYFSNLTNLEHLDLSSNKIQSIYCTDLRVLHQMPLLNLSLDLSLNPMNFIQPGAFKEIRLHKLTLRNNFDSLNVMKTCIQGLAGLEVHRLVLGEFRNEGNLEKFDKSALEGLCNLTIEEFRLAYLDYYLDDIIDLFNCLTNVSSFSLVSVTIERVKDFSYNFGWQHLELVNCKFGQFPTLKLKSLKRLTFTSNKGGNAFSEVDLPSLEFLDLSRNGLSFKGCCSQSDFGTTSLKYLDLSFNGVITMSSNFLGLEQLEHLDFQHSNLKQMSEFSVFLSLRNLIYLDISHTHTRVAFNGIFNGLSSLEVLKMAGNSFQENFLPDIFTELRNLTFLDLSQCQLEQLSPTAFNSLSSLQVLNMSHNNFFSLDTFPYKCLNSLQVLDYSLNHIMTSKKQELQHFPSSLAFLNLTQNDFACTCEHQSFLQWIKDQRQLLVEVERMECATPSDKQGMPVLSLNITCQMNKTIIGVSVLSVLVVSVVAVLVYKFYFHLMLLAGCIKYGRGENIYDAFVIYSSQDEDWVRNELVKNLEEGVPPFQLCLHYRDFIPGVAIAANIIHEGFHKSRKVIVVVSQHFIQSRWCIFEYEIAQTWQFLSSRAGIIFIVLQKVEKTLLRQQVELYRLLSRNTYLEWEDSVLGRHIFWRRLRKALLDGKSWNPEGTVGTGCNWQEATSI
Target sequence (Q99836 whole entry, looked up): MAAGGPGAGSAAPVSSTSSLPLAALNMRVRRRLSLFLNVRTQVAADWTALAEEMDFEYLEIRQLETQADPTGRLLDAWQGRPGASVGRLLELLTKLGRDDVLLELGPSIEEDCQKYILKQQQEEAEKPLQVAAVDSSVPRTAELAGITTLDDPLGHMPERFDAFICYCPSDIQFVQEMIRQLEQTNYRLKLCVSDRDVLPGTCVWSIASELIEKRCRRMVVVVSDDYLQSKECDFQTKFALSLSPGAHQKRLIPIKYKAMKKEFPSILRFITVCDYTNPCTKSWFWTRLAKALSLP
Exocytosis inh: lytic granule exocytosis inhibition; 360,000 compounds, 0.66% hits; TALL-104 LAMP-1 surface exposure, flow cytometry; cells stimulated with thapsigargin and PMA; AID 651702; inhibition, % at 10 µM;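 active = inhibition above about 55%, limit read from the data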
Beta2AR agonist: human beta-2 adrenergic receptor agonism by FAP | Am2.2-beta2AR cells, FAP receptor internalization, flow cytometry | response, % (test concentration not listed) | 340,000 compounds, 0.43% hits;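 active = response above a set limit, near 3 SD of response in nonfluorescent compounds, cut at about 42% in these data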
Granule exo CP1: lytic granule exocytosis inhibition; shares compounds with Exocytosis inh; TALL-104 cells, LAMP-1 externalization, flow cytometry; stimulated with PMA plus thapsigargin; inhibition, % at 10 µM; 1,500 compounds, 11% hits; in the data active = inhibition above about 60%
Each line names hits and unclear results; the compound was inactive in the other large screens (follow-up assays come after a bar, where shown). Most compounds without a hit are left out; they make up all but 2% or so of the library.

C=CCOC(=O)Nc1nc(CCNC(=O)OCc2ccccc2)c(C(=O)O)s1	none (no result: TLR9-MyD88 inh, TLR4-MyD88 BLA, Beta2AR agonist)
CC(C)(C)NC(=O)C(c1ccc(C#N)cc1)n1c(=O)c(-c2ccccc2)nc2ccccc21 (configuration not stated)	none (no result: TLR9-MyD88 inh, TLR4-MyD88 BLA, Beta2AR agonist)
COc1ccc(NC(=O)COc2ccccc2C(=O)NCC(c2ccccc2)N(C)C)cc1Cl (configuration not stated)	Exocytosis inh 65.8 (no result: TLR4-MyD88 BLA) | Granule exo CP1 inactive
COc1ccccc1NC(=O)CCC(=O)Nc1cc(OC)c(NC(=O)c2cccs2)cc1OC	none (no result: TLR4-MyD88 BLA)
N#CC1=C(N)Oc2cc(N)ccc2C1c1cccc(Br)c1 (configuration not stated)	Exocytosis inh 71.8 (no result: TLR4-MyD88 BLA) | Granule exo CP1 inactive
CC(C)Cc1nc2oc3c(NCC4CCCO4)ncnc3c2c2c1CCC2 (configuration not stated)	none
CCC(Sc1nc(C)cc(C)n1)C(=O)Nc1nccs1 (configuration not stated)	none (no result: TLR4-MyD88 BLA)
O=[N+]([O-])c1ccc(Nc2nc(N/N=C/c3cccc(F)c3)nc(N3CCCC3)n2)cc1	none
CCOc1cc(-c2c(C)c(C)nc(N)c2C#N)ccc1O	none
Cc1ccc(-n2cc(CNCCc3cscn3)c(-c3ccc(F)cc3)n2)cc1	none
O=C(c1cccc(C(F)(F)F)c1)N1CCC(=O)N(C(CO)Cc2ccccc2)CC1 (configuration not stated)	Exocytosis inh 80 (no result: TLR4-MyD88 BLA) | Granule exo CP1 inactive
COc1ccccc1CNc1nc(NCCN2CCNC2=O)c2sccc2n1	none (no result: TLR9-MyD88 inh, TLR4-MyD88 BLA, Beta2AR agonist)
CCOc1ccccc1CNC(=O)CCn1ccc2cc(S(=O)(=O)N3CCCCC3)ccc21	Exocytosis inh 62.1 (no result: TLR4-MyD88 BLA) | Granule exo CP1 inactive
COc1ccc(-c2csc(C(C)(O)c3ccncc3)n2)cc1OC (configuration not stated)	none (no result: TLR9-MyD88 inh, TLR4-MyD88 BLA, Beta2AR agonist)
CC(NC(=O)C(C)N1c2cccc3cccc(c23)S1(=O)=O)c1ccccc1 (configuration not stated)	Exocytosis inh 82 (no result: TLR4-MyD88 BLA) | Granule exo CP1 inactive
COc1cccc(C(C(=O)NCc2ccccc2)N2CCN(C(=O)C3CCCO3)CC2)c1OC (configuration not stated)	none (no result: TLR9-MyD88 inh, TLR4-MyD88 BLA, Beta2AR agonist)
Cc1cc(C)nc(Nc2nc(-c3ccccc3)cs2)n1	Exocytosis inh 76 (no result: TLR4-MyD88 BLA) | Granule exo CP1 inactive
CC[C@@H]1C(=O)[C@H](Cc2ccccc2)[C@H]2CCCC(=O)N3CC[C@@H]1[C@@H]23	Exocytosis inh 63.4 (no result: TLR4-MyD88 BLA) | Granule exo CP1 inactive
COc1ccc(OC)c(S(=O)(=O)N2CCCC(C(=O)NCc3ccccn3)C2)c1 (configuration not stated)	none (no result: TLR4-MyD88 BLA)
CCCCCNC(=O)C(c1cc2ccccc2o1)n1c(=O)c(-c2ccccc2)nc2ccccc21 (configuration not stated)	none (no result: TLR9-MyD88 inh, TLR4-MyD88 BLA, Beta2AR agonist)
CC(C)NC(=O)N(C)C[C@H]1Oc2ccc(NC(=O)C3CC3)cc2C(=O)N([C@H](C)CO)C[C@@H]1C	Exocytosis inh 78.9 (no result: TLR4-MyD88 BLA) | Granule exo CP1 inactive
Fc1ccc(CNC2CCN(Cc3ccccc3)CC2)cc1	Exocytosis inh 62 (no result: TLR4-MyD88 BLA) | Granule exo CP1 inactive
C=CSc1sc(Cl)c(N2CCOCC2)c1[N+](=O)[O-]	none
Cc1ccc(S(=O)(=O)/N=C2\C=C(Nc3cccc(C(=O)O)c3)C(=O)c3ccccc32)cc1	none (no result: TLR4-MyD88 BLA)
O=C(CN1C(=O)C(=O)c2ccccc21)c1ccc(Cl)cc1	Exocytosis inh 62.6 (no result: TLR4-MyD88 BLA) | Granule exo CP1 inactive
Cc1ccc(-n2cc(CNCCCn3ccnc3C)c(-c3ccc(F)cc3)n2)cc1	Exocytosis inh 56.7 | Granule exo CP1 inactive
O=C(COC(=O)c1cc(S(=O)(=O)N2CCOCC2)ccc1F)c1ccccc1	none (no result: TLR4-MyD88 BLA)
c1ccc2c(c1)ccn1c(Cc3ccsc3)c(C3CCCCC3)nc21	none (no result: TLR9-MyD88 inh, TLR4-MyD88 BLA, Beta2AR agonist)
CCCN(CCC)S(=O)(=O)c1cccc(-c2csc(C)n2)c1	Exocytosis inh 59.2 (no result: TLR4-MyD88 BLA) | Granule exo CP1 inactive
Cc1ccc(-c2nnc(CSc3nnc(COc4ccccc4)n3-c3ccc(C)cc3)o2)cc1	Exocytosis inh 76.0 | Granule exo CP1 inactive
CC(=O)Nc1cccc(OCC(=O)NCCC2=CCCCC2)c1	Exocytosis inh 95 | Granule exo CP1 inactive
O=c1c2ccccc2sn1-c1ccccc1F	Exocytosis inh 69 (no result: TLR4-MyD88 BLA, Beta2AR agonist) | Granule exo CP1 102
Cc1ccccc1CNC(=O)C1CCC(=O)N(C2CCCCCC2)C1 (configuration not stated)	none (no result: TLR4-MyD88 BLA)
CCOC(=O)Cc1ccc(Nc2nc(NCc3cccs3)nc3ccsc23)cc1	none (no result: TLR9-MyD88 inh, TLR4-MyD88 BLA, Beta2AR agonist)
CC(C)Cn1c(N)c(S(=O)(=O)c2cccs2)c2nc3ccccc3nc21	Exocytosis inh 80 | Granule exo CP1 inactive
Cc1ccc(Nc2nc(NCCO)c3ccccc3n2)cc1C	Exocytosis inh 58.3 (no result: TLR4-MyD88 BLA) | Granule exo CP1 inactive
CCN(CC)c1ccc2cc(-c3nc(-c4cc5ccccc5oc4=O)cs3)c(=O)oc2c1	Exocytosis inh 81 (no result: TLR4-MyD88 BLA) | Granule exo CP1 inactive
COC(=O)[C@]12CCCCC=C1N(Cc1cccc3ccccc13)C(=O)[C@H](CC(=O)NCc1ccc(OC)c(OC)c1)C2	Exocytosis inh 70 (no result: TLR9-MyD88 inh, TLR4-MyD88 BLA, Beta2AR agonist) | Granule exo CP1 97
COc1ccc(CNC(=O)C2CCCN(S(=O)(=O)c3ccc(Br)s3)C2)cc1 (configuration not stated)	Exocytosis inh 69 (no result: TLR4-MyD88 BLA) | Granule exo CP1 inactive
CN1CCN(CCCNC(=O)c2ccc(/C=C3\Sc4ccccc4N(Cc4ccc(F)cc4)C3=O)cc2)CC1	Exocytosis inh 64.3, Beta2AR agonist 98.8 | Granule exo CP1 76.6
Clc1ccc(CNc2ccc(N3CCN(Cc4ccccc4)CC3)cc2)cc1	Exocytosis inh 67 (no result: TLR4-MyD88 BLA) | Granule exo CP1 inactive
Cc1ccc(OCC(=O)Nc2cccc(S(=O)(=O)NC3=NCCCCC3)c2)cc1C	none (no result: TLR4-MyD88 BLA)
CCc1cccc(NC(=O)COC(=O)C2COc3ccccc3O2)c1 (configuration not stated)	none (no result: TLR4-MyD88 BLA, Beta2AR agonist)
CCN(CC)CCSc1nnc2c3cc(C)ccc3n(Cc3ccccc3)c2n1	Exocytosis inh 64 (no result: TLR9-MyD88 inh, TLR4-MyD88 BLA) | Granule exo CP1 inactive
Cc1ccc(CNC(=S)NC2CCC(C(C)(C)C)CC2)cc1 (configuration not stated)	none (no result: TLR4-MyD88 BLA)
c1ccc(-c2oc3ncnc(NCCCN4CCOCC4)c3c2-c2ccccc2)cc1	none
O=C1c2ccccc2C(=O)N1c1ccccc1	none (no result: TLR4-MyD88 BLA)
CCOC(=O)c1c(C)n(C)c2ccc(OCC(O)CN3CCN(C)CC3)cc12 (configuration not stated)	none
O=C1NC[C@H](Cc2ccccc2)N(CCc2cccc(F)c2)C1=O	Exocytosis inh 61 (no result: TLR4-MyD88 BLA) | Granule exo CP1 inactive
NC(=O)CC(NC(=O)Cc1ccc(Cl)cc1)c1ccc(N2CCN(c3ccccn3)CC2)c([N+](=O)[O-])c1 (configuration not stated)	none (no result: TLR4-MyD88 BLA)
COc1cccc(NC(=O)NCCC2=CCCCC2)c1	none
O=C(CNS(=O)(=O)c1c(F)cc(F)cc1Br)OCC(=O)N1CCCC1=O	Exocytosis inh 61 (no result: TLR4-MyD88 BLA) | Granule exo CP1 inactive
Cc1cc(F)ccc1S(=O)(=O)Nc1ccccc1C(=O)Nc1ccccc1-c1nc2ccccc2[nH]1	Exocytosis inh 90 | Granule exo CP1 94
